This is one part of a sample in which hits are shown more often than they occur.
VCAM1 pot – TNF alpha stimulated VCAM1 expression potentiation. HUVEC TNFa-stimulated VCAM-1 immunofluorescence, high-content imaging; scaled per plate to unstimulated/TNFa-only wells. activation, % at 2 µM. actives 0.19% (n = 93,000). AID 808;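 active = activation above the screen mean plus 3 SD, with well images confirming the hit on visual review, cut at about 28% in these data, passing the limit was not always enough; inconclusive = activation above that limit but images do not confirm it; inactive = activation not above that limit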;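 note: signal is the number of cytoplasmic VCAM-1 stained grains per positive cell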
VCAM1 pot conf – potentiators of TNFa-induced VCAM1 expression, confirmation, imaging, HUVEC, triplicate retest | shares compounds with VCAM1 pot | HUVEC TNFa-stimulated VCAM-1 immunofluorescence imaging | activation, % at 2 µM | 230 tested, under 10 active | AID 1034;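 active = activation above 30% in triplicate retests at 2 µM, then confirmed by visual review of the well images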
Large screens that a line does not name were inactive (follow-up assays come after a bar, where shown).

O=C1CC(c2ccc(F)cc2)C2=C(CCCC2=O)N1 (stereo unspecified)	none
Cn1c(=O)cc(OCC(=O)NC2CCCCC2)c2ccccc21	none
O=C(CCc1ccccc1)Nc1cc(C(F)(F)F)ccc1Cl	none
Cc1ncoc1C(=O)Nc1nccs1	none
CCC(=O)NC(c1ccc([N+](=O)[O-])cc1)c1c(O)ccc2ccccc12 (stereo unspecified)	none
CCOC(=O)CNC(=O)CNC(=O)Cn1ccc2ccccc2c1=O	none
CN(c1ccccc1C(=O)NCc1ccccn1)S(C)(=O)=O	none
Cc1n[nH]c(=S)c2nn(-c3ccccc3F)c(C)c12	VCAM1 pot 55 | VCAM1 pot conf inactive
Cc1cccc(CCNS(=O)(=O)c2ccc3c(c2)oc(=O)n3C)c1	VCAM1 pot 111 | VCAM1 pot conf inactive
O=C1OC(Nc2ccc3ncccc3c2)c2ccccc21 (stereo unspecified)	none
COc1ccc(/C=N/n2c(-c3ccco3)nc3ccccc3c2=O)cc1	none
Cn1c2c(c(=O)n(C)c1=O)CN(Cc1ccc3c(c1)OCO3)CN2	none
Cc1ccc(C(C)NC(=O)/C(C#N)=C\c2c(C)[nH]c3ccccc23)cc1 (stereo unspecified)	VCAM1 pot 52 | VCAM1 pot conf inactive
O=c1[nH]c2cc3c(cc2cc1C(c1nnnn1C1CCCCC1)N1CCSCC1)OCCO3 (stereo unspecified)	none
COCCNC(=O)c1ccccc1NC(=O)c1ccccc1N(C)S(=O)(=O)c1ccccc1	VCAM1 pot 32 | VCAM1 pot conf inactive
CCCN1CCN(S(=O)(=O)c2ccc(OC)c(Br)c2)CC1	none
Cc1c(C(N)=O)c(N)c(C(=O)c2ccccc2)n1-c1ccccc1	none
CC(C)(C)c1nn(-c2ccccc2)c2[nH]c(=O)c(CNCc3ccc4c(c3)OCO4)cc12	none
N#CCCN(C(=O)CSc1ccc2c(c1)OCCO2)c1ccc(F)cc1	none
COC(=O)c1ccccc1NC(NC(=O)c1ccco1)C(=O)c1ccc(C)cc1 (stereo unspecified)	none
COc1ccc(C(=S)N2CCN(C)CC2)cc1Br	VCAM1 pot 38 | VCAM1 pot conf inactive
O=C(CN(Cc1ccc(F)cc1)S(=O)(=O)c1ccccc1)N1CCCCC1	none
Cc1ccc(-c2cc(=O)[nH]c3ccccc23)cc1	none
CCn1nccc1C(=O)Nc1nccs1	VCAM1 pot inconclusive | VCAM1 pot conf inactive
COc1ccc2c(c1OC)C(=O)OC2Nc1ccccn1 (stereo unspecified)	VCAM1 pot 54 | VCAM1 pot conf inactive
CC(C)(C)C(=O)NC(NC(=S)Nc1sc2c(c1C#N)CCCC2)C(Cl)(Cl)Cl (stereo unspecified)	none
CC1=CC(C)(C(Cl)Cl)C(C)=CC1=O (stereo unspecified)	none
CCc1cccc(CC)c1NC(=O)C1SC(=Nc2ccccc2C)C(c2nc3ccccc3s2)=C1N (stereo unspecified)	none
CS(=O)(=O)N(Cc1ccco1)CC(O)Cn1cc(C=O)c2ccccc21 (stereo unspecified)	none
CC1(C)N=C(/C=N/O)CN1O	none
CCCOc1ccc(CC(=O)NCc2ccco2)cc1OC	none
O=C(NC(C(=O)c1ccccc1)n1ccc(=O)[nH]c1=O)c1ccccc1 (stereo unspecified)	none
Fc1cccc(-c2nn[nH]n2)c1	VCAM1 pot 31 | VCAM1 pot conf inactive
C=CCNc1sc(C(=O)c2ccccc2)c(N)c1C#N	none
CCOCCCNC(=O)CCSc1ccc(C)cc1	none
Cc1cccc(CCNC(=O)CN(C)S(=O)(=O)c2ccc3c(c2)c(=O)n(C)c(=O)n3C)c1	none
O=CN(Cc1ccco1)C1(C(=O)NC2CCCCC2)CCCCC1	VCAM1 pot 37 | VCAM1 pot conf inactive
CCOC(=O)N1CCN(/C=C(\C#N)c2nc3ccccc3s2)CC1	none
COc1ccccc1/C=N/Nc1nccnc1Cl	none
COc1cc(OC)cc(C(=O)N2CCN(C(=O)c3ccc(OC)c(OC)c3)CC2)c1	none
N#CC1=C(N)OC2=C(C(=O)CCC2)C1C1C=CCCC1 (stereo unspecified)	none
COc1cccc(S(=O)(=O)N2CCN(c3ccccc3F)CC2)c1	none
CCOC(=O)Cc1csc(SCC(=O)/C(C#N)=C(\C)N)n1	none
CCCSc1nnc(-c2cnn(-c3ccccc3)c2-n2cccc2)n1C	VCAM1 pot 36 | VCAM1 pot conf inactive
COc1cc(NS(=O)(=O)c2ccc(NC(=O)COc3ccc(C)cc3)cc2)nc(OC)n1	none
COc1ccc2c(c1OC)C(=O)OC2CC(=O)c1ccc2c(c1)OCO2 (stereo unspecified)	none
COc1cc(OC)cc(C(=O)n2nc(C)cc2C)c1	none
O=C1CC(N2CCOCC2)C(=O)N1c1ccc2c(c1)OCO2 (stereo unspecified)	none
Cn1c(=O)c2c(-c3ccccc3F)c3c(nc2n(C)c1=O)-c1ccccc1C3O (stereo unspecified)	none
COC(=O)c1ccc(C)c(NC(=O)CN(c2ccc3c(c2)OCO3)S(C)(=O)=O)c1	none
CC(C)(C)N1CC2(c3ccccc3)CN(C(C)(C)C)CC(c3ccccc3)(C1)C2=O	none
COc1ccc(S(=O)(=O)N2CCN(Cc3cccc(Cl)c3)CC2)cc1	VCAM1 pot inconclusive | VCAM1 pot conf inactive
O=C(Cn1c(=O)oc2ccccc21)NCc1ccco1	none
O=C(CN1C(=O)CSC1=O)NC1CCCCC1	VCAM1 pot 42 | VCAM1 pot conf inactive
CCOC(=O)C1=C(CSc2nc3c(cc2C#N)CN(C)CC3)OC(N)=C(C#N)C1c1ccccc1 (stereo unspecified)	none
CCNC(=O)C1CC(=O)N(Cc2ccc3c(c2)OCO3)C(=Nc2ccc(OCC)cc2)S1 (stereo unspecified)	none
Nc1nc(COc2ccc3ccccc3c2)cs1	none
Cc1ccc(-c2nnc(SCC(=O)CC(=O)Nc3ccccc3)n2C)cc1	none
